In PubChem BioAssay (NCATS):
Inconclusive results are not listed. Activity calls are given as the source filed them. Unless noted, calls come from the whole dose curve; as a rule, active = well fitted curve in the direction sought with a large enough effect; inconclusive = small, poorly fitted or top-dose-only effect, or another doubt; inactive = no such curve, though single readings can be large; an effect the other way counts as inactive or inconclusive.

Experiments:
[1] = Cell Viability - BJ (AID 421; calls by dose curve;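 note: potency is the fitted concentration of half-maximal effect; cells exposed to compound for 40 hours at 37 °C before readout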); conditions: BJ fibroblast viability, qHTS
Method in brief: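 Cytotoxicity as drop in intracellular ATP (CellTiter-Glo, 20 min RT) after 40 hr compound exposure of BJ fibroblasts at 37 °C. Titrations scaled between DMSO and 100 uM tamoxifen, Hill-fitted for AC50.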

[2] = Cell Viability - Jurkat (AID 426;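 active = dose-dependent loss of cell ATP signal giving a full or clear fitted curve, ranked by lower potency value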;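 note: potency is the fitted concentration of half-maximal effect; cells exposed to compound for 40 hours at 37 °C before ATP read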); conditions: qHTS
Method in brief: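 Seed 5000 Jurkat E6-1 cells/well; add compound; incubate 40 hr at 37 °C; add CellTiter-Glo; wait 20 min at room temperature; read luminescence. Fit concentration-response with Hill equation for AC50.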

[3] = Cell Viability - Hek293 (AID 427;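 active = compounds whose dose-response curve shows a full or clear partial loss of cell viability, called from curve shape rather than a numeric limit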;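 note: potency is the fitted concentration of half-maximal effect; cells exposed to compound for 40 hours at 37 °C before reading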); conditions: qHTS
Method in brief: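 Luminescent ATP content (CellTiter-Glo, 20 min at room temperature) was measured after a 40 hr, 37 °C compound exposure of HEK293 cells. AC50 values came from Hill-equation fits of qHTS concentration-response data normalized to DMSO and 100 uM tamoxifen.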

[4] = Cell Viability - HepG2 (AID 433; calls by dose curve;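 note: potency is the fitted concentration of half-maximal effect; potency for ATP loss meaning cytotoxicity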); conditions: qHTS
Method in brief: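 Read-out is luciferase-based quantitation of cellular ATP as a measure of viable HepG2 cells after 40 h treatment at 37 °C. Signal decrease is scaled between DMSO-only and 100 uM tamoxifen controls, with AC50 fitted by the Hill equation.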

[5] = Cell Viability - MRC5 (AID 434; calls by dose curve;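 note: potency is the fitted concentration of half-maximal effect; cells exposed to compound for 40 hours at 37 °C; potency reflects cytotoxicity seen as loss of intracellular ATP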); conditions: MRC5 lung fibroblast viability, qHTS
Method in brief: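 MRC5 normal human lung fibroblasts (1500/well) were treated with compounds for 40 hr at 37 °C in complete medium, and viable cells were measured as intracellular ATP by CellTiter-Glo luminescence. AC50 came from Hill fits, normalized to DMSO and 100 uM tamoxifen.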

[6] = Cell Viability - SK-N-SH (AID 435; calls by dose curve;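 note: potency is the fitted concentration of half-maximal effect; compound exposure lasted 40 h at 37 °C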); conditions: SK-N-SH neuroblastoma cell viability qHTS
Method in brief: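 Luminescent ATP signal served as the viability read-out after 40 hours of compound treatment of human neuroblastoma SK-N-SH cells. Concentration-response data, scaled between DMSO and 100 uM tamoxifen, gave AC50 values by standard Hill modeling.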

[7] = target: Mitogen-activated protein kinase 10 (Mus musculus) (UniProt Q61831); test: JNK3 AlphaScreen Assay (AID 530; active = well fitted curve in either direction with a large enough effect, not every such curve was filed as active;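 note: kinase came from lysate of stimulated human HepG2 cells; signal reports phosphorylation of biotinylated GST-cJun 1-79 at Ser73 with 10 µM ATP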); conditions: JNK3 lysate, c-Jun phosphorylation; series mostly up to 57.1 µM
Method in brief: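 JNK3 came from HepG2 lysates pre-activated with IL-1beta and TNF-alpha and phosphorylated biotinylated GST-cJun (1-79) at 10 uM ATP, pH 7.6, room temperature. Compounds were titrated. AlphaScreen signal used anti-phospho-cJun (Ser73) antibody.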

[8] = Cell Viability - N2a (AID 540); conditions: N2a mouse neuroblastoma cell viability; series mostly up to 92.2 µM;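 note: cells exposed to compound for 40 h at 37 °C; nearly all actives have a fitted effect of over 45% in size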
Method in brief: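 First, 1500 N2a cells per well incubate 5 hr at 37 °C; next, compounds are added and incubated 40 hr at 37 °C; finally CellTiter-Glo is added and luminescence read after 20 min, with AC50 derived by Hill modeling.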

[9] = Cell Viability - HUV-EC-C (AID 542); conditions: HUV-EC-C endothelial cell viability, qHTS; series mostly up to 92.2 µM; note: nearly all actives have a fitted effect of over 35% in size
Method in brief: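 Decrease in cellular ATP, quantified by luciferase luminescence, reflects toxicity in normal human vascular endothelial HUV-EC-C cells given compound for 40 hr in complete culture medium. Values are AC50s from concentration-response curves.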

[10] = Cell Viability - H-4-II-E (AID 543); conditions: H-4-II-E rat hepatoma viability; series mostly up to 92.2 µM; note: nearly all actives have a fitted effect of over 35% in size
Method in brief: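 Here, cytotoxicity is measured in the rat hepatoma line H-4-II-E as loss of intracellular ATP after 40 hr compound treatment, detected by luciferase luminescence.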

[11] = Cell Viability - SH-SY5Y (AID 544); conditions: SH-SY5Y neuroblastoma cell viability; series mostly up to 92.2 µM; note: nearly all actives have a fitted effect of over 55% in size
Method in brief: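 Cytotoxicity is scored as a concentration-dependent fall in intracellular ATP in human SH-SY5Y cells treated 40 hr in complete culture medium. Potency is expressed as AC50 from a Hill equation fit.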

[12] = Cell Viability - Renal Proximal Tubule (AID 545); conditions: renal proximal tubule cells viability, primary cells of rat origin; series mostly up to 91.7 µM; note: nearly all actives have a fitted effect of over 40% in size
Method in brief: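 Luminescent ATP signal (CellTiter-Glo) served as the viability read-out after 40 hr compound exposure of freshly isolated rat proximal tubule cells at 37 °C. Concentration-dependent ATP loss was fitted with the Hill equation to give AC50.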

[13] = Cell Viability - Mesenchymal (AID 546); conditions: mesenchymal cells viability, qHTS; series mostly up to 91.7 µM;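 note: cells exposed to compound for 40 hours before reading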
Method in brief: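 Normal human renal glomerulus-derived kidney mesenchymal cells, 1000 per well in complete medium, were treated with compounds for 40 hr at 37 °C. Viability was read as intracellular ATP by CellTiter-Glo luminescence; AC50 values came from Hill-equation fits of qHTS concentration-response data.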

[14] = Cellular Toxicity (caspase-3) HepG2 (AID 654); conditions: HepG2 caspase-3 activation, luminescence, 0% = DMSO only, 100% = tamoxifen; series mostly up to 92.2 µM;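 note: cells exposed to compound for 16 hours before reading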
Method in brief: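 qHTS, HepG2, 1500 cells/well, complete medium; cpd 16 h 37 °C; Caspase-Glo 3/7, 20 min RT; lum. Norm: DMSO vs 100 uM tamoxifen; AC50 Hill fit.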

[15] = Cellular Toxicity (caspase-3) Jurkat (AID 655); conditions: Jurkat caspase-3 activation, luminescence, DMSO = 0%, tamoxifen = 100%; series mostly up to 92.2 µM;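 note: cells exposed to compound for 16 h at 37 °C before reading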
Method in brief: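 5000 Jurkat cells/well; compound 16 hr, 37 °C; Caspase-Glo 3/7 added, 20 min RT; luminescence read. Norm: DMSO = 0%, tamoxifen 100 uM = 100%. AC50, Hill model.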

[16] = Cellular Toxicity (caspase-3) HUV-EC-C (AID 656); conditions: HUV-EC-C cells, caspase-3 activation (apoptosis), vehicle = 0, 100 µM tamoxifen = 100%; series mostly up to 92.2 µM
Method in brief: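 qHTS; HUV-EC-C, 1000 cells/well; 5 hr settle, 16 hr cmpd, 37°C; Caspase-Glo 3/7, 20 min RT; luminescence. Norm: DMSO = 0%, tamoxifen 100 uM = 100%. Hill-fit AC50.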

[17] = Cellular Toxicity (caspase-3) SHSY5Y (AID 657); conditions: SH-SY5Y caspase-3 activation, DMSO zero, 10 µM staurosporine = 100%; series mostly up to 91.7 µM;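 note: cells exposed to compound for 16 hours at 37 °C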
Method in brief: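 qHTS, SH-SY5Y, 1500 cells/well, 5 h pre-incubation 37 °C; compound 16 h 37 °C; Caspase-Glo 3/7 1 h RT; luminescence. Norm.: DMSO = 0, 10 uM staurosporine = 100%. Hill fit → AC50.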

[18] = Cellular Toxicity (caspase-3) BJ (AID 658); conditions: BJ fibroblasts, luminescence, normalized: DMSO 0%, staurosporine 100%; series mostly up to 91.7 µM;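 note: cells exposed to compound for 16 hours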
Method in brief: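 Luminescent aminoluciferin-substrate cleavage reports caspase 3/7 activity in normal human BJ fibroblasts after 16 hr compound exposure at 37 °C. Normalized to DMSO (basal) and 10 uM staurosporine (100%); AC50 from Hill fit of concentration-response.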

[19] = Cellular Toxicity (caspase-3) MRC-5 (AID 659); conditions: MRC-5 cells, luminescence, normalized: DMSO 0%, 10 µM staurosporine 100%; series mostly up to 91.7 µM
Method in brief: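 Luminescence from caspase-cleaved aminoluciferin substrate (Caspase-Glo 3/7, 1 hr RT) reports caspase 3/7 activity in MRC-5 lung fibroblasts after 16 hr compound exposure. Normalized to DMSO basal and 10 uM staurosporine as 100%; AC50 from Hill fits.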

Measured: Potency

C[C@@H]1[C@H](O)[C@@H](C)/C=C/C=C/C=C/C=C/C=C/C=C/C=C/[C@H](O[C@@H]2O[C@H](C)[C@@H](O)[C@H](N)[C@@H]2O)C[C@@H]2O[C@](O)(C[C@@H](O)C[C@@H](O)[C@H](O)CC[C@@H](O)C[C@@H](O)CC(=O)O[C@H]1C)C[C@H](O)[C@H]2C(=O)O
inactive: [1] > 92 µM | [2] > 92 µM | [3] > 92 µM | [4] > 92 µM | [5] > 92 µM | [6] > 92 µM | [7] | [8] | [9] | [10] | [11] | [12] | [13] | [14] | [15] | [16] | [17] | [18] | [19]
